# Source: PubChem BioAssay
# Several values for one entry are separate records, joined by “and”; a condition that tells them apart may be missing. Identical values can stand only once. A structure can be active in one record and inactive in another. Activity calls are given as the source filed them. Unless noted, no stated cut-off is given here; in the data, active means inhibition above about 80%; inactive means the rest.
# Legend:
# [1] = HTB85 osteosarcoma cell growth inhibition, synergistic combos for chromothripsis tumors, BGB or cisplatin IC20 combos (AID 1671453); conditions: HTB85 osteosarcoma cells, drug combinations, stronger effect = higher value;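 further: cells exposed for 96 hours before readout; 0% = vehicle DMSO and 100% = high DMSO killing control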
# [2] = CRL2098 osteosarcoma cell growth inhibition, synergistic combos for chromothripsis tumors, BGB or cisplatin IC20 combos (AID 1671454); conditions: CRL2098 osteosarcoma cells, drug combinations, stronger effect = higher value;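 further: cells exposed for 96 h before readout; 0% = vehicle DMSO and 100% = killing by high DMSO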
# [3] = HD-MB03 medulloblastoma cell growth inhibition, synergistic combos for chromothripsis tumors, BGB or cisplatin IC20 combos (AID 1671455; in the data active means inhibition above about 83%;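 further: 0% = vehicle DMSO and 100% = high DMSO as cytotoxic control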); conditions: HD-MB03 medulloblastoma cells, stronger effect = higher value
# [4] = UWB1.289 ovarian carcinoma cell growth inhibition, synergistic combos for chromothripsis tumors, BGB or cisplatin combos (AID 1671456); conditions: UWB1.289 ovarian carcinoma cells, stronger effect = higher value;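 further: cells exposed to compound for four days; 0% = vehicle DMSO and 100% = killing by high DMSO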
# [5] = LFS_MB_2R medulloblastoma cell growth inhibition, synergistic combos for chromothripsis tumors, cisplatin combos (AID 1671457); conditions: LFS_MB_2R medulloblastoma cells, stronger effect = higher value;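 further: cells exposed to compound for four days before readout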
# [6] = MDA-MB-436 breast carcinoma cell growth inhibition, synergistic combos for chromothripsis tumors, BGB or cisplatin combos (AID 1671458; call rule not given here;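 further: cells exposed for 96 hours; 0% = vehicle DMSO and 100% = killing by high DMSO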); conditions: MDA-MB-436 breast carcinoma growth inhibition, drug combinations, stronger effect = higher value
# [7] = UWB1.289_BRCA1 ovarian cancer growth, cell-based, BGB or cisplatin combinations (AID 1671459); conditions: UWB1.289 BRCA1 ovarian carcinoma, drug combinations, stronger effect = higher value
# [8] = human astrocyte viability loss, single and combined drugs, cytotoxicity control for chromothriptic childhood tumor combination screen, cell-based, BGB or cisplatin IC20 combos (AID 1671460); conditions: Human astrocytes, drug combinations, stronger effect = higher value;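 further: cells exposed to compounds for 96 hours before viability readout; 0% = vehicle and 100% = killing control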
# [9] = growth inhibition of BT084 medulloblastoma cells, cell-based, ICGC_MB145, cisplatin and BGB IC40 combos (AID 1671461); conditions: drug combinations, stronger effect = higher value;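 further: cells exposed to drugs for 96 hours; 0% = vehicle DMSO and 100% = high DMSO full killing control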
# [10] = growth inhibition of RCMB18 medulloblastoma cells, cell-based, cisplatin and BGB IC40 combos (AID 1671462); conditions: stronger effect = higher value;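 further: cells exposed to compound for four days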
# [11] = growth inhibition of CRL1545 osteosarcoma cells, cell-based, cisplatin and BGB IC20 combos (AID 1671464); conditions: stronger effect = higher value;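 further: cells exposed to compound for 96 hours before readout; 0% = vehicle DMSO and 100% = high DMSO killing control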
# [12] = sensitizers of A549 cells to miR-34 induction, primary screen, imaging, A549 dox-inducible miR-34, nuclei and caspase counts (AID 1347080;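 active means compounds whose cell count with miR-34 switched on is under 0.7 times the count with it off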); conditions: A549 miR-34 inducible, Hoechst nuclei count, 48 h
# [13] = survival rescue of mitochondrial mutant cells in low glucose, primary screen, MELAS cybrids, Rieske KO mouse fibroblasts, CellTiter-Glo (AID 1508586;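 active means mean z-score across replicates of 1.96 or higher in either the MELAS or the Rieske mutant cell line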;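 further: z relative to plate mean and SD of compound and empty wells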)
# [14] = LFS_MB_P medulloblastoma growth inhibition, cell-based, chromothripsis tumors, cisplatin or BGB combos (AID 1671449); conditions: LFS_MB_P medulloblastoma cells;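 further: cells exposed for 96 hours; 0% = vehicle DMSO and 100% = killing by high DMSO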
# [15] = HDN33 neuroblastoma growth inhibition, cell-based, chromothripsis tumors, cisplatin or BGB combos (AID 1671450); conditions: HDN33 neuroblastoma cells, stronger effect = higher value;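 further: cells exposed to compound for four days; 0% = vehicle DMSO and 100% = cell killing by high DMSO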
# [16] = ICB984 medulloblastoma cell growth inhibition, synergistic combos for chromothripsis tumors, cisplatin or BGB combos (AID 1671451; call rule not given here;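 further: cells exposed for 96 hours before readout; 0% = vehicle DMSO and 100% = killing by high DMSO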); conditions: ICB984 medulloblastoma cells, drug combinations, stronger effect = higher value
# [17] = LFS_MB_1R medulloblastoma cell growth inhibition, synergistic combos for chromothripsis tumors, cisplatin or BGB combos (AID 1671452); conditions: LFS_MB_1R medulloblastoma cells, stronger effect = higher value;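 further: cells exposed for 96 hours before readout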
# [18] = hESC survival regulators, cell-based (AID 493140; call rule not given here;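 further: cells exposed to compounds for four days before counting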); conditions: human embryonic stem cell survival screen; stronger effect = higher value
# [19] = liver-stage malaria parasite growth inhibition, primary screen, cell-based, HepG2, luciferase luminescence, HepG2 viability (AID 624349; in the data active means parasite load remaining mostly below about 12%, no sharp cut-off; inactive means mostly above about 10%;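 further: 100% = mean of DMSO negative control wells on the same plate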); conditions: P. berghei liver stage in HepG2, luciferase luminescence, concentration not given here; parasite load remaining: stronger effect = lower value; viability: measured here: HepG2 viability without parasites
# [20] = measured here: with BGB IC20, at 0.5 µM
# [21] = measured here: with BGB IC20, at 5 µM
# [22] = measured here: with cisplatin IC20, at 0.5 µM
# [23] = measured here: with cisplatin IC20, at 5 µM
# [24] = measured here: combination with BGB at IC20, at 0.5 µM
# [25] = measured here: combination with cisplatin at IC20, at 0.5 µM
# [26] = measured here: combo with BGB at IC20, at 0.5 µM
# [27] = measured here: combo with cisplatin at IC20, at 0.5 µM
# [28] = measured here: inhibition with BGB combination, at 0.05 µM
# [29] = measured here: inhibition with cisplatin combination, at 0.05 µM
# [30] = measured here: combination with cisplatin, at 0.5 µM
# [31] = measured here: combination with cisplatin, at 5 µM
# [32] = measured here: BGB combination, at 0.5 µM
# [33] = measured here: BGB combination, at 5 µM
# [34] = measured here: cisplatin combination, at 0.5 µM
# [35] = measured here: cisplatin combination, at 5 µM
# [36] = BGB combination, concentration series, at 5 µM
# [37] = cisplatin combination, concentration series, at 5 µM
# [38] = measured here: combo with BGB IC20, at 0.5 µM
# [39] = measured here: combo with cisplatin IC20, at 0.5 µM
# [40] = cisplatin combination, at 0.5 µM
# [41] = measured here: BGB IC40 combination 0.05 uM, at 0.05 µM
# [42] = measured here: BGB IC40 combination, at 0.05 µM
# [43] = measured here: with BGB IC20 combination, at 0.5 µM
# [44] = measured here: with cisplatin IC20 combination, at 0.5 µM
# [45] = stronger effect = lower value, cell number ratio, induced over uninduced
# [46] = measured here: relative caspase fold change +Dox/-Dox
# [47] = measured here: total cells with miR-34 induction, stronger effect = lower value
# [48] = measured here: total cells without miR-34 induction
# [49] = MELAS cybrid survival, CellTiter-Glo 48 h, stronger effect = higher value
# [50] = Rieske KO mouse fibroblast survival, CellTiter-Glo 72 h
# [51] = measured here: combination with BGB IC40, at 0.05 µM
smiles,measurement,setting,value
Cc1cc(C)c(Nc2ccnc(Nc3ccc(C#N)cc3)n2)c(C)c1,inhibition,[1]; at 0.5 µM,-1.97% (inactive)
same,inhibition,[1]; [20],4.79%
same,inhibition,[1]; [21],40.8%
same,inhibition,[1]; [22],-20.5%
same,inhibition,[1]; [23],9.74%
same,inhibition,"[1]; single agent, at 5 µM",50.9%
same,inhibition,[2]; at 0.5 µM,-8.33% (inactive)
same,inhibition,[2]; [24],-39%
same,inhibition,[2]; [25],10.4%
same,inhibition,[3]; at 0.5 µM,-17.9% (inactive)
same,inhibition,[3]; [26],-21.5%
same,inhibition,[3]; [27],-28.7%
same,inhibition,[4]; at 0.5 µM,-2.26% (inactive)
same,inhibition,[4]; [28],-10.8%
same,inhibition,[4]; [29],-7.91%
same,inhibition,[5]; at 0.5 µM,-18.5% (inactive)
same,inhibition,[5]; [30],-29.8%
same,inhibition,[5]; [31],-25.8%
same,inhibition,[6]; at 0.5 µM,-14.9% (inactive)
same,inhibition,[6]; [32],-9.41%
same,inhibition,[6]; [33],25.9%
same,inhibition,[6]; [34],-36.7%
same,inhibition,[6]; [35],45.4%
same,inhibition,[7]; [36],69.3%
same,inhibition,[7]; at 0.5 µM,-2.68% (inactive)
same,inhibition,[7]; [37],45%
same,inhibition,[8]; at 0.5 µM,11.9% (inactive)
same,inhibition,[8]; [38],11.7%
same,inhibition,[8]; [39],9.36%
same,inhibition,[9]; at 0.5 µM,8.57% (inactive)
same,inhibition,[9]; [40],-23.4%
same,inhibition,"[9]; cisplatin combination, at 5 µM",-181%
same,inhibition,[9]; [41],-32.7%
same,inhibition,"[9]; single agent, at 5 µM",2.56%
same,inhibition,[10]; at 0.5 µM,-10.9% (inactive)
same,inhibition,"[10]; cisplatin combo, at 5 µM",-30.4%
same,inhibition,[10]; [42],-21.8%
same,inhibition,[10]; [30],-16.3%
same,inhibition,"[10]; single agent, at 5 µM",17.4%
same,inhibition,[11]; at 0.5 µM,11.1% (inactive)
same,inhibition,[11]; [43],-10.9%
same,inhibition,[11]; [44],20.9%
same,inhibition,"[11]; single agent, at 0.05 µM",-17.9%
same,inhibition,"[11]; single agent, at 5 µM",56.2%
CC=C1NC(=O)C2CSSCCC=CC(CC(=O)NC(C(C)C)C(=O)N2)OC(=O)C(C(C)C)NC1=O (configuration not stated),fold change,[12]; [45],0.776 (inactive)
same,fold change,[12]; [46],0.484
same,cell count,[12]; [47],596
same,cell count,[12]; [48],768
same,z-score,[13]; [49],0.102 (inactive)
same,z-score,[13]; [50],-3.68
same,inhibition,"[14]; at 0.5 µM, stronger effect = higher value",-10.7% (inactive) and 88% (active)
same,inhibition,"[14]; measured here: combination with BGB IC20, at 0.005 µM",24.5% and 60%
same,inhibition,"[14]; measured here: combination with BGB IC40, at 0.005 µM",2.54% and 37.2%
same,inhibition,[14]; [51],74.1% and 67.4%
same,inhibition,"[14]; measured here: combination with cisplatin, at 0.5 µM, stronger effect = higher value",10.9% and 123%
same,inhibition,"[14]; measured here: combination with cisplatin, at 5 µM, stronger effect = higher value",118% and 111%
same,inhibition,"[15]; BGB combo, at 5 µM",99.8% and 99.9%
same,inhibition,[15]; at 0.5 µM,99.7% (active) and 99.8% (active)
same,inhibition,"[15]; cisplatin combo, at 5 µM",99.8% and 99.9%
same,inhibition,[15]; [43],99.7% and 99.8%
same,inhibition,[15]; [44],99.8% and 99.9%
same,inhibition,"[15]; single agent, at 5 µM",99.9%
same,inhibition,"[16]; BGB IC20 combo, at 0.005 µM",90.4% and 84.4%
same,inhibition,"[16]; BGB IC40 combo, at 0.005 µM",97.9% and 97.5%
same,inhibition,"[16]; BGB IC40 combo, at 0.05 µM",97% and 97.5%
same,inhibition,[16]; at 0.5 µM,-17.2% (inactive) and 63.7% (inactive)
same,inhibition,"[16]; cisplatin combo, at 0.05 µM",96.8% and 97.9%
same,inhibition,"[16]; cisplatin combo, at 0.5 µM",-7.95% and 70.2%
same,inhibition,"[16]; cisplatin combo, at 5 µM",85.1% and 97.2%
same,inhibition,"[16]; measured here: 5 uM single agent, at 5 µM",81.2% and 80.4%
same,inhibition,[17]; at 0.5 µM,95.1% (active) and 99.5% (active)
same,inhibition,[17]; [51],91.6% and 93.4%
same,inhibition,[17]; [30],100% and 110%
same,inhibition,[17]; [31],98.8% and 99.1%
same,inhibition,[1]; at 0.5 µM,99.8% (active)
same,inhibition,[1]; [20],99.8%
same,inhibition,[1]; [21],99.9%
same,inhibition,[1]; [22],99.9% and 99.8%
same,inhibition,[1]; [23],99.9%
same,inhibition,"[1]; single agent, at 5 µM",99.9%
same,inhibition,[2]; at 0.5 µM,94.7% (active) and 97.3% (active)
same,inhibition,[2]; [24],91% and 95.3%
same,inhibition,[2]; [25],96.7% and 99.1%
same,inhibition,[3]; at 0.5 µM,99.8% (active) and 99.9% (active)
same,inhibition,[3]; [26],99.8%
same,inhibition,[3]; [27],99.8% and 100%
same,inhibition,[4]; at 0.5 µM,97.4% (active) and 98.3% (active)
same,inhibition,[4]; [28],65.5% and 83.9%
same,inhibition,[4]; [29],79.2% and 89.7%
same,inhibition,[5]; at 0.5 µM,88.5% (active) and 90.2% (active)
same,inhibition,[5]; [30],99.4% and 104%
same,inhibition,[5]; [31],102% and 106%
same,inhibition,[6]; at 0.5 µM,71.3% (inactive) and 68.4% (inactive)
same,inhibition,[6]; [32],57.2% and 55.5%
same,inhibition,[6]; [33],70.4% and 77.6%
same,inhibition,[6]; [34],73.2% and 67.4%
same,inhibition,[6]; [35],84.8% and 85.1%
same,inhibition,[7]; [36],118% and 126%
same,inhibition,[7]; at 0.5 µM,106% (active) and 109% (active)
same,inhibition,[7]; [37],131% and 130%
same,inhibition,[8]; at 0.5 µM,102% (active) and 101% (active)
same,inhibition,[8]; [38],105% and 103%
same,inhibition,[8]; [39],101%
same,inhibition,[9]; at 0.5 µM,93.8% (active) and 102% (active)
same,inhibition,[9]; [40],102% and 101%
same,inhibition,"[9]; cisplatin combination, at 5 µM",106%
same,inhibition,[9]; [41],99.6% and 96.6%
same,inhibition,"[9]; single agent, at 5 µM",106% and 108%
same,inhibition,[10]; at 0.5 µM,90.4% (active) and 89.4% (active)
same,inhibition,"[10]; cisplatin combo, at 5 µM",96% and 97.2%
same,inhibition,[10]; [42],78.9% and 79.8%
same,inhibition,[10]; [30],92.6% and 90.7%
same,inhibition,"[10]; single agent, at 5 µM",96.6% and 90.8%
same,inhibition,[11]; at 0.5 µM,96% (active) and 96.3% (active)
same,inhibition,[11]; [43],97% and 96.3%
same,inhibition,[11]; [44],95.4% and 96.2%
same,inhibition,"[11]; single agent, at 0.05 µM",89.7% and 93.3%
same,inhibition,"[11]; single agent, at 5 µM",97.8% and 96.3%
Cc1onc(-c2c(F)cccc2Cl)c1C(=O)N[C@@H]1C(=O)N2C(C(=O)O)C(C)(C)S[C@H]12 (some centres not stated),survival,[18],15.2 (inactive)
same,parasite load remaining,[19],131% (inactive)
same,viability,[19],74.7%
same,fold change,[12]; [45],0.98 (inactive)
same,fold change,[12]; [46],0.516
same,cell count,[12]; [47],9050
same,cell count,[12]; [48],9240
same,z-score,[13]; [49],0.325 (inactive)
same,z-score,[13]; [50],0.193
